Shown is part of a subset that was picked to be rich in hits.
TTR transcr act: increases transthyretin transcription | SH-SY5Y TTR promoter Gaussia luciferase, luminescence; 100% = recombinant luciferase protein wells | activation, % at 16.7 µM | 92,000 tested, 1.3% active;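 active means activation above the mean of all tested compounds plus 3 SD, cut at about 9.5% in these data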;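 further: cells exposed to compounds for one day before reading; 0% = median of all test compound wells on the plate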
TTR inh HuH7: HuH7 TTR transcription inhibition, counter-screen; shares compounds with TTR transcr act; HuH7 TTR promoter-Gaussia luciferase reporter, luminescence; inhibition, % at 16.7 µM; 1,100 tested, 4% active;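 active means average inhibition above the solvent-only control wells' mean plus 3 SD, cut at about 15% in these data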;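 further: 0% = cells with DMSO only and 100% = cells with inhibitor control FD; inhibitors lower well luminescence so higher value means more inhibition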
TTR up confirm: confirmation of human transthyretin transcription activators; SHSY5Y TTR promoter Gaussia luciferase, luminescence; 100% = purified Lucia enzyme wells, no cells; shares compounds with TTR transcr act; 1,100 tested, under 10 active; activation, % at 16.7 µM; AID 1117280;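 active means mean activation above a set limit taken from the earlier primary screen, cut at about 11% in these data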;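 further: 0% = DMSO-treated cells and 100% = recombinant Lucia luciferase without cells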
Active calls of the source: *.

SMILES	TTR transcr act	others
C/C(=N/NC(=O)Cc1c(C)[nH][nH]c1=O)c1ccc(O)cc1	-0.1
CC1=C(C(=O)N2CCOCC2)CC(CC(=O)NCc2cccc3ccccc23)C(=O)N1Cc1ccc(C(C)(C)C)cc1 (centres undefined)	-1.9
CSCCC(c1nnnn1C1CCCCC1)N1CCN(C/C=C/c2ccccc2)CC1 (centres undefined)	0.0
CCN(CC(=O)Nc1c(F)cccc1F)C(=O)c1nn(C)c(=O)c2ccccc12	0.0
C[C@H](CO)N1C[C@H](C)[C@@H](CN(C)S(=O)(=O)c2ccc3ccccc3c2)OCc2cn(nn2)CCCC1=O	0.3
COC(=O)c1ccc(NC(=O)c2cn(-c3cccc(C)n3)cn2)cc1	29.8*	TTR inh HuH7=-10.7;TTR up confirm=-0.2
COc1ccc(S(=O)(=O)NC(=O)C2(C)CCN2C(=O)c2cccc(F)c2)cc1 (centres undefined)	0.4
CCn1c(SCC(=O)Nc2nc(-c3ccccc3)cs2)nnc1-c1ccccc1O	-6.2
O=C(CSc1nnc(-c2cccc(F)c2)o1)NC1CCCC1	-1.4
CCN1C(=O)[C@H]2[C@H]3CN=C(SCc4ccc(Cl)cc4)N3[C@@](Cc3ccccc3)(C(=O)OC)[C@H]2C1=O	-2.5
O=C(c1c(F)cccc1F)N1CCC(O)(c2ccc(F)cc2)CC1	-0.3
Cc1nc(NS(=O)(=O)c2ccccc2)sc1C(=O)N/N=C/c1ccccc1	0.1
COc1ccc(OC)c(N(CCN2C(=O)c3ccccc3C2=O)C(=O)C2CCC(=O)C2C)c1 (centres undefined)	0.6
O=c1nc(-c2ccccc2)nc(-c2ccccc2)[nH]1	-4.3
COC(=O)C1CN(CCc2ccccc2)CCS(=O)(=O)N1Cc1ccc(OC)cc1 (centres undefined)	2.0
COC(=O)[C@@]1(C)[C@H]2C(=O)N(Cc3ccccc3)C(=O)[C@H]2[C@H]2CN=C(SCc3ccc(C)cc3)N21	-0.6
Cc1ccc2nc(SCC(=O)Nc3nonc3C)[nH]c2c1	10.1*	TTR inh HuH7=-8.9;TTR up confirm=-0.8
CCc1[nH]nc(C(=O)N2CCCC(N3CCN(c4ccccc4C)CC3)C2)c1C (centres undefined)	-1.1
NC(=O)c1nc(-c2ccccc2)c(-c2ccccc2)[nH]c1=O	-1.5
NC(=O)C1(C(N)=O)OC1c1ccc(Cl)c(Cl)c1 (centres undefined)	0.6
COc1cccc(NC(=O)COC(=O)c2c(F)cccc2Cl)c1	-0.8
CCCN(CC(=O)Nc1ccccc1OC)C(=O)CN1C(=O)NC(C)(C)C1=O	-0.1
O=C(NCCc1csc(-c2cccnc2)n1)c1ccccc1Br	18.1*	TTR inh HuH7=-17.1;TTR up confirm=0.7
O=C1CCCc2c1nc(-c1ccc(F)cc1)n2O	8.6
COc1ccc(-c2nc3ccccc3c(=O)n2Cc2ccccc2)cc1COc1ccc(NC(C)=O)cc1	3.1
SMILES	TTR transcr act	others
CSc1ccccc1NC(=O)COC(=O)CCC(=O)c1ccc(F)cc1	-1.1
N/C(Cc1cccs1)=N\OC(=O)COc1ccccc1Cl	11.1*	TTR inh HuH7=10.6;TTR up confirm=0.3
O=C(O/N=C1/CCCc2occc21)c1ccccc1	-3.1
Cc1ccccc1NCC(=O)N/N=C/c1ccc[nH]1	16.1*	TTR inh HuH7=-5.7;TTR up confirm=0.3
Cc1nc(SCc2ccccc2)c([N+](=O)[O-])[nH]1	-1.8
CC(C)c1cc(-c2cc(-c3ccc(Cl)cc3)on2)nc(NC2CCCC2)n1	0.2
CC(O)(c1ccc(F)c(F)c1)c1nc(-c2ccc(Cl)cc2)cs1 (centres undefined)	-0.4
CCOC(=O)Cc1csc(Nc2ccc(Cl)cc2)n1	-1.2
O=C(N/N=C/c1cccnc1)c1ccc2c(c1)OCCO2	17.6*	TTR inh HuH7=2.4;TTR up confirm=0.5
COc1ccc(-c2ccc(CN3C(C)C(=O)N(Cc4cn(CCC5OCCO5)nn4)CCS3(=O)=O)cc2)cc1 (centres undefined)	-2.4
O=C(COc1c(Cl)cc(Cl)cc1Cl)N/N=C/c1ccc[nH]1	9.1
Nc1[nH]c(C(=O)c2ccccc2)c(-c2cccc3ccccc23)c1C(=O)c1c(-c2ccccc2)[nH]c2ccccc12	-2.1
COc1ccc(CCN=C(N)NS(=O)(=O)c2ccc(C)c(C)c2)cc1OC	0.7
CC(C)(O[C@@H]1O[C@H](CO)[C@@H](O)[C@H](O)[C@H]1O)[C@@H]1CC=C(C(=O)O)CC1	1.1
COCCNCc1cc(C)n(-c2cc(S(=O)(=O)N3CCOCC3)ccc2N2CCCC2)c1C	0.0
Cc1ccccc1CN1CCC(CNC(=O)C2CCCN(c3ncnc4c3nc3n4CCCCC3)C2)CC1 (centres undefined)	1.4
Cc1ccc(CN2CCCCC(NC(=O)c3cccc(C(F)(F)F)c3)C2=O)cc1 (centres undefined)	-0.9
Cc1noc(C)c1NC(=O)N(C)C[C@H]1OCc2cn(nn2)CCCC(=O)N([C@H](C)CO)C[C@@H]1C	1.1
Cc1ccc(/C=N/NC(=O)Cc2cccs2)o1	0.2
C[C@H]1CN([C@@H](C)CO)S(=O)(=O)c2ccc(Br)cc2O[C@@H]1CN(C)C(=O)C1CCOCC1	24.5*	TTR inh HuH7=-8.1;TTR up confirm=0.6
CC(C#N)(Cc1ccccc1)Nc1ccccc1 (centres undefined)	0.3
CCN1C(=O)[C@H]2[C@H]3CN=C(SC)N3[C@@](Cc3ccccc3)(C(=O)OC)[C@H]2C1=O	2.8
CN(C)c1nc(N(C)C)nc(N(C#N)Cc2ccc(Cl)cc2)n1	-0.3
S=C(c1ccc2c(c1)OCO2)N1CCN(c2cccc(Cl)c2)CC1	-3.2
COc1ccc(NC(=O)c2ccccc2SC)cc1OC	11.8*	TTR inh HuH7=-7.4;TTR up confirm=0.5
SMILES	TTR transcr act	others
COc1ccc(S(=O)(=O)NC(N)=NCCc2ccc(OC)c(OC)c2)cc1C	11.7*	TTR inh HuH7=-10.7;TTR up confirm=0.7
O=C(CCN1CCOCC1)Nc1cc(C(=O)Nc2ccccc2F)ccc1N1CC2CC(C1)c1cccc(=O)n1C2 (centres undefined)	0.5
CCc1noc(C)c1C(=O)N1CCN(S(=O)(=O)c2ccc(Br)cc2)CC1	1.1
CCOc1ccc(NC(=O)C2Cc3ccccc3CN2S(=O)(=O)CC)cc1 (centres undefined)	19.9*	TTR inh HuH7=-14.2;TTR up confirm=-0.4
Cc1cnc(C(=O)N(c2ccccc2)C(c2ccccc2)c2nc3ccccc3[nH]2)cn1 (centres undefined)	3.9
CC(C)(C)S(=O)N1Cc2cc(=O)n(Cc3ccccc3)c(CCO)c2[C@H]1CCO (some centres undefined)	0.4
CCOc1ccc(OCC)c(NC(=O)C2CCCN(S(=O)(=O)c3ccc(C)cc3)C2)c1 (centres undefined)	2.1
Nc1nc(NC(=O)c2ccc(F)cc2)ns1	-2.3
CCCNC(=O)C1(C)CCN(C(=O)c2ccc3sccc3c2)C1 (centres undefined)	1.0
COc1ccc(N2CCN(C(=O)c3ccncc3)CC2)cc1	-0.9
CC(C)Cc1csc(=S)[nH]1	0.7
CC1CN(C=O)CC(C)N1CCN1C(C)CN(C=O)CC1C (centres undefined)	-0.5
Cc1cc2c(NC(=O)CCCC(=O)O)cccc2nn1	10.2*	TTR inh HuH7=-10.8;TTR up confirm=-0.8
